From PubChem
Hits are enriched below; roughly 4.1% of the tested compounds scored in any of these assays.
ssDAF12 agonist – activators of S. stercoralis DAF-12 nuclear receptor; HEK293 ssDAF-12/GRIP1 lit1-tk-luc reporter, luminescence; % of 3 µM dafachronic acid response; actives 1% (n = 370,000); activation, % at 6.8 µM;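 active means activation above the mean over all tested compounds plus 3 SD, cut at about 0.9% in these data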;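 further: 0% = DMSO-only wells and 100% = 3 µM delta7-dafachronic acid wells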
hgDAF12 agonist – hgDAF-12 agonism, primary luciferase screen; HEK293 GAL4-hgDAF12 UAS-luciferase reporter, agonist luminescence; normalized to butyrate control; activation, % at 6.8 µM; actives 1.8% (n = 370,000);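 active means activation above a cutoff set at the mean of all screened compounds plus 3 SD, cut at about 10% in these data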;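 further: 0% = DMSO wells and 100% = sodium butyrate wells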
DAX1 inh-1 – DAX1 (NR0B1) inhibition, primary screen. HEK293T StAR-luciferase reporter, SF-1/DAX-1 repression relief. inhibition, % at 6.8 µM. actives 1.1% (n = 370,000);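 active means inhibition above the mean over all tested compounds plus 3 SD, cut at about 3.6% in these data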;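 further: 0% = DAX-1 cells with DMSO and 100% = cells lacking DAX-1 with DMSO; higher inhibition means more luminescence from relief of DAX-1 repression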
hcDAF12 agonist – activators of H. contortus DAF-12 nuclear receptor; actives 1.4% (n = 370,000); activation, % at 6.8 µM; HEK293 hcDAF-12 lit1-tk-luc reporter, luminescence; 0% DMSO, 100% Δ7-dafachronic acid;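 active means activation above the mean of all tested compounds plus 3 SD, cut at about 5.5% in these data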;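 further: 100% = response to 3 µM Δ7-dafachronic acid high control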
DAX1 inh-2 – inhibits human nuclear receptor DAX1 | P51843 | HEK293 Gal4-DAX1 luciferase reporter, luminescence | inhibition, % at 6.75 µM | actives 0.99% (n = 340,000) | AID 504766;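 active means inhibition above the mean over all tested compounds plus 3 SD, cut at about 4.2% in these data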;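 further: 0% = DAX1-transfected cells with DMSO and 100% = empty-vector control cells with DMSO; inhibition shows as a rise in luminescence from relieved DAX1 repression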
Target sequence (P51843 207-470 limits assumed): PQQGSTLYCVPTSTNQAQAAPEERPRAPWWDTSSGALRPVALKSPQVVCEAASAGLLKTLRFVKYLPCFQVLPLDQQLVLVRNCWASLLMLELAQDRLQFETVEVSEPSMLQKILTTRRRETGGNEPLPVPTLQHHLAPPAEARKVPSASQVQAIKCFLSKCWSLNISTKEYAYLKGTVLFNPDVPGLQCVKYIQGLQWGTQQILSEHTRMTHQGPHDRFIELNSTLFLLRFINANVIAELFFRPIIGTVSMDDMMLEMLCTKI
LXR ag – LXR-beta agonism as hcDAF-12 counter-screen | shares compounds with hcDAF12 agonist | HEK293 Gal4-LXR tk-luc reporter, luminescence, 24 h; normalized: DMSO 0%, positive control 100% | activation, % at 6.8 µM | 3,400 tested, under 10 active | AID 743027;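 active means mean percent activation of the reporter above a cutoff set as the average over tested compounds plus their standard deviation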
hcDAF12 ag – confirmation of H. contortus DAF-12 agonists; shares compounds with hcDAF12 agonist; HEK293 hcDAF-12 lit1-tk-luc reporter, luminescence; % of Δ7-dafachronic acid response; activation, % at 6.8 µM; actives 61% (n = 3,400); AID 743032;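 active means mean activation across triplicate tests above the threshold derived from the earlier primary screen, cut at about 5.5% in these data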;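 further: 0% = DMSO only wells and 100% = 3 µM Δ7-dafachronic acid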
* marks the source's active call; other numbers are inactive results; nt = no result shown.

SMILES | ssDAF12 agonist | hgDAF12 agonist | DAX1 inh-1 | hcDAF12 agonist | DAX1 inh-2 | LXR ag | hcDAF12 ag
CCCN(CCC)CCNC(=O)c1cc2c(-c3ccc(Cl)cc3)nn(C)c2s1 | 0 | 6 | 1 | 11* | 1 | 0 | 13*
O=C1OC(C(Cl)(Cl)Cl)Nc2ccccc21 (configuration not stated) | -1 | 0 | 1 | 1 | nt | nt | nt
S=C1NC2(CCCC2)Nc2ccccc21 | 0 | 3 | 0 | 6.7* | 2 | 0 | 5
CC(C)(C)Cc1nnc(NC(=O)c2ccc3c(c2)OCO3)s1 | -1 | 5 | 1 | -1 | -1 | nt | nt
CC(C)CC(=O)Nc1ccc(C(=O)COC(=O)CN2C(=O)NC3(CCCCC3C)C2=O)cc1 (configuration not stated) | -1 | -2 | -1 | -2 | 1 | nt | nt
Cc1noc(C(=O)Nc2ccc3c(c2)OCO3)c1Cl | 1 | 8 | 3 | 6.7* | 2 | 0 | 5
O=C(COc1ccc2c(c1)OCO2)Nc1nccs1 | 1.1* | 11* | 2 | 7.5* | -2 | 1 | 6.0*
CC(C)c1ccc(CNNC(=O)c2ccccc2)cc1 | -1 | 8 | 0 | 3 | 0 | nt | nt
CC(C)(C)OC(=O)C[C@H]1C/C=C\C[C@@H](CC(=O)N[C@@H](CO)Cc2ccccc2)C(=O)N2CCC[C@@H]2COC1=O | -1 | 1 | 0 | -2 | 0 | nt | nt
CCCc1nc2ccccc2n1C(C(=O)NC(C)(C)C)C1CC1 (configuration not stated) | 0 | 5 | 0 | -1 | nt | nt | nt
CC1CCN(C(=O)C2CCC(CNc3c(N4CCCCC4)c(=O)c3=O)CC2)CC1 (configuration not stated) | -1 | -4 | 0 | 3 | 1 | nt | nt
O=C(c1ccc(CSc2nc3ccncc3[nH]2)cc1)N1CCN(c2cccc(Cl)c2)CC1 | -2 | -11 | -5 | -5 | -3 | nt | nt
CCCCN1C(=O)C2(OCCCO2)c2cccc(C)c21 | 0 | -1 | 0 | -2 | 0 | nt | nt
Cc1ccccc1-c1nc(-c2ccc(Br)o2)no1 | 2.3* | 10 | 1 | 17* | 4 | 1 | 12*
Cc1cccc(N2O[C@H]3C=C[C@@H]2C3)n1 | 0 | 2 | 0 | 9.4* | nt | 0 | 5.6*
C/C(=N\NC(=O)c1ccccc1NC(=O)c1ccc(Cl)cc1)c1ccncc1 | 0 | 9 | 3 | 11* | -3 | 1 | 5.8*
CC(=O)c1cc(-c2ccc(-c3cc(C(=O)O)c4ccccc4n3)cc2)c(=O)n2c1CCC2 | -1 | -3 | 0 | 0 | nt | nt | nt
COc1ccc(S(=O)(=O)NCC(c2ccc(F)cc2)N2CCOCC2)cc1Br (configuration not stated) | 0 | 3 | -1 | 0 | -1 | nt | nt
Cc1cccc(NNC(=S)Nc2ccccc2)c1 | 0 | 3 | 1 | 11* | 1 | 0 | 5
COc1cccc2sc(Nc3nnc(-c4ccc(F)cc4)o3)nc12 | 0 | 4 | -1 | 7.8* | 0 | 0 | 4
CC(=O)c1ccc(OCc2cc(C(=O)N(C)C3CCOC3)no2)cc1 (configuration not stated) | 1 | 11* | 4.0* | 7.1* | 3 | 1 | 6.8*
Cc1sc(N)nc1-c1ccc2c(c1)OCCO2 | -1 | 2 | 1 | 1 | -1 | nt | nt
CCC(C)NC(=O)COc1ccc(OCc2ccccc2)cc1 (configuration not stated) | -2 | 0 | -1 | -2 | -1 | nt | nt
Cc1ccc(OCc2cc(C(=O)N(C)CCc3ccccn3)no2)cc1C | 0 | 9 | 2 | 7.3* | 0 | 0 | 3
COc1cccc(N2CCN(C(=O)CCn3nnc4ccccc43)CC2)c1 | -1 | 2 | -1 | -2 | nt | nt | nt
SMILES | ssDAF12 agonist | hgDAF12 agonist | DAX1 inh-1 | hcDAF12 agonist | DAX1 inh-2 | LXR ag | hcDAF12 ag
COc1cccc(/C=C/C(=O)N2CCN(S(=O)(=O)c3ccccc3)CC2)c1 | 0 | -1 | -1 | -2 | 1 | nt | nt
OCCC1CN(Cc2ccccc2O)CCN1CCCc1ccccc1 (configuration not stated) | -1 | 0 | 0 | 7.8* | -1 | 0 | 1
Fc1ccccc1-c1nc(-c2ccc(Br)o2)no1 | 2.3* | 21* | 3 | 17* | 2 | 2 | 17*
NC(=O)[C@@H]1[C@@H]2C(=O)N(c3ccc(F)cc3)C(=O)[C@@H]2[C@H]2C=Cc3ccccc3N21 | 0 | 1 | 0 | 7.5* | nt | 0 | 5
NC(=O)c1ccccc1NC(=S)NC(=O)c1ccc(Br)o1 | 0 | 7 | 1 | 9.2* | 3 | 0 | 5
COc1cccc(C=NNc2nc3ccccc3s2)c1OC | 0 | 13* | 3.6* | 7.6* | 6.8* | 1 | 3
CC(Sc1nnnn1C)C(=O)Nc1ccc2c(c1)OCCO2 (configuration not stated) | -1 | 5 | 2 | 1 | 1 | nt | nt
COc1ccc(S[C@]2(C(=O)N3CCN(c4ncccn4)CC3)CC(=O)N(c3ccc(OC)cc3)[C@@H]2c2ccc(OC)cc2)cc1 | -1 | -6 | -1 | 1 | nt | nt | nt
O=C1c2cccc(NCCNCCO)c2C(=O)c2cccc(NCCNCCO)c21 | 1 | -1 | -6 | 8.9* | -1 | 2 | 14*
O=C(O)Cc1sc(Nc2ccccc2)nc1-c1cccs1 | 0 | 10 | 1 | 6.9* | 7.8* | 0 | 4
Cc1c(N=C2NN=C(c3c[nH]c4ccccc34)CS2)c(=O)n(-c2ccccc2)n1C | 0 | 2 | -1 | 7.0* | -1 | 0 | 2
CCC(=O)Nc1cc2nn(-c3ccccc3)nc2cc1Cl | 0 | 8 | 2 | 7.3* | 1 | 2 | 13*
CC(=O)c1ccc(NC(=O)c2onc(C)c2Cl)cc1 | 0 | 9 | 3 | 7.8* | 0 | 1 | 6.4*
COCc1nnc(NC(=O)COc2ccc3c(c2)OCO3)s1 | -1 | 1 | 0 | 4 | 1 | nt | nt
CCCCNC(=O)C1(C(=O)c2ccc(OC)cc2)CC(C(=O)OCC)=NO1 (configuration not stated) | -1 | 0 | 0 | -1 | nt | nt | nt
O=C(O)c1ccc(N=Nc2c(O)ccc3ncccc23)cc1 | 1 | 12* | 3 | 6.6* | 0 | 1 | 10*
Cc1cc(C)c(NC(=S)NC(=O)c2ccc(-c3ccccc3)cc2)c(C)c1 | -2 | -2 | 0 | 1 | 1 | nt | nt
Cc1ccsc1/C=N/NC(=O)c1nnn(-c2nonc2N)c1CN(C)c1ccccc1 | -1 | -1 | 0 | -1 | 0 | nt | nt
O=C(CNC(=O)c1ccccc1)OCc1nc2ccccc2s1 | 1.0* | 8 | 0 | 7.5* | 1 | 0 | 6.4*
CCC(CC)C(=O)N(C)c1c(C)nc2c(OCc3cccc(OC)c3)cccn12 | -1 | 1 | 0 | -1 | nt | nt | nt
COC(=O)c1ccccc1COc1cccn2c(N(C)Cc3cccs3)c(C)nc12 | -1 | 1 | 0 | -2 | nt | nt | nt
